Test [1] concerns the target T1, GST-Nv-NF-kB (Ser allele) (Nematostella vectensis, UniProt A7UNT2 2-411).
T1 sequence: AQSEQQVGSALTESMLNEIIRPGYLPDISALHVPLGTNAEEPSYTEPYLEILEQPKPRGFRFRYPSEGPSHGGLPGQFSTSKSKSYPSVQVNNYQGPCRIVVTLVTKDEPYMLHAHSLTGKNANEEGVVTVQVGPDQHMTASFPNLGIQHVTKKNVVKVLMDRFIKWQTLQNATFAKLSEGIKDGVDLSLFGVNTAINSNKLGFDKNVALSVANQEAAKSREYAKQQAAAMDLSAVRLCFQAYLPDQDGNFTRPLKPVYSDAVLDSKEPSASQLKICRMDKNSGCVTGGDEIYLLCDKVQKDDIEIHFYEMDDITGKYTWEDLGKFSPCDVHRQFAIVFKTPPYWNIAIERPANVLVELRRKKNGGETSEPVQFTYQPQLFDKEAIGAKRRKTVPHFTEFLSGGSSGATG
In words: protein-binding microarray (PBM); PBM: ~300 nM protein, 6 mM HEPES pH 7.8, 80 mM KCl, 0.5 mM EDTA, 0.5 mM EGTA, 6% glycerol, 35 ng/ul poly-dIdC, 1% milk, 1 h, room temperature; Ap Aiptasia and Nv Nematostella (sea anemones) / Co Capsaspora / Aq Amphimedon (sponge) / Dm Drosophila / Hu human; RHD is the Rel homology domain; high values mean tight binding. The following applies: dsDNA, one strand shown.

The target in test [2] is GST-Hu-p50 (Homo sapiens, UniProt P19838 7-356). The description is as above. The following applies: dsDNA, one strand shown.
GST-Hu-p50, sequence (P19838 7-356): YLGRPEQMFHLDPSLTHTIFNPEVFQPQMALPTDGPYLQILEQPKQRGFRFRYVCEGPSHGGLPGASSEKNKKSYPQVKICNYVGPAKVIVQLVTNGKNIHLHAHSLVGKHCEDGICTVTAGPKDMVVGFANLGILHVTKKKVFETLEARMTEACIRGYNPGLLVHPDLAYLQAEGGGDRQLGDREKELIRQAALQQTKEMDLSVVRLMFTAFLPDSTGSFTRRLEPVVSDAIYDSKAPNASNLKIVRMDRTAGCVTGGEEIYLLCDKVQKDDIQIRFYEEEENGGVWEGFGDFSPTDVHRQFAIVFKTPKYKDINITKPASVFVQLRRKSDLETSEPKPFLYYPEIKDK

As to “CCGATTAACATCAGGCCTCCCCCTGATGTTAATCGGGTCTTGATTCGCTTGACGCTGCTG”, the binding signal in test [1] came out at 4.46 z-score; in test [2] it was 4.37 z-score.

On to “CCGATTAACATCAGGGAATTAGATGATGTTAATCGGGTCTTGATTCGCTTGACGCTGCTG”, for which the values for the binding signal in test [1] and in test [2] were 3.54 z-score and 2 z-score, respectively.

Consider “CCGATTAACATCAAGTACCCCCCTGATGTTAATCGGGTCTTGATTCGCTTGACGCTGCTG”, for which the binding signal in test [1] came to 4.15 z-score; in test [2] it was 3.94 z-score.

In the case of “CCGATTAACATCACGGATTTCCCTGATGTTAATCGGGTCTTGATTCGCTTGACGCTGCTG”, the binding signal in test [1] is 5.46 z-score; in test [2] it was 3.76 z-score.

Consider “CCGATTAACATCACGGAGTCCCCTGATGTTAATCGGGTCTTGATTCGCTTGACGCTGCTG”, for which the binding signal is 4.71 z-score in test [1] and 5.13 z-score in test [2].

As for “CCGATTAACATCAGGAGTCTCCCTGATGTTAATCGGGTCTTGATTCGCTTGACGCTGCTG”, the binding signal in test [1] and in test [2] was 1.4 z-score throughout.

“CCGATTAACATCAGGGGTTTAACTGATGTTAATCGGGTCTTGATTCGCTTGACGCTGCTG”: the binding signal in test [1] was 1.69 z-score; in test [2], 3.05 z-score.

Take “CCGATTAACATCACGGACTTCCCTGATGTTAATCGGGTCTTGATTCGCTTGACGCTGCTG”: the binding signal in test [1] came to 2.24 z-score; in test [2], 1.25 z-score.

For the sequence “CCGATTAACATCAGGAATACCCCTGATGTTAATCGGGTCTTGATTCGCTTGACGCTGCTG”, the binding signal in test [1] worked out at 4.15 z-score; in test [2], 5.04 z-score.

Consider “CCGATTAACATCAAACAATTCCCTGATGTTAATCGGGTCTTGATTCGCTTGACGCTGCTG”, for which the binding signal in test [1] turned out to be 5.01 z-score; in test [2], 3.72 z-score.

“CCGATTAACATCAGGAGAATCCCTGATGTTAATCGGGTCTTGATTCGCTTGACGCTGCTG”: the binding signal in test [1] came to 1.07 z-score; in test [2], 1.64 z-score.

Turning to “CCGATTAACATCAAAAGACCCCCTGATGTTAATCGGGTCTTGATTCGCTTGACGCTGCTG”, the binding signal in test [1] was found to be 5.47 z-score; in test [2] it was 5.26 z-score.

In the case of “CCGATTAACATCAGGAATTCCCATGATGTTAATCGGGTCTTGATTCGCTTGACGCTGCTG”, the binding signal in test [1] was determined as 5.66 z-score; in test [2] it was 4.39 z-score.

For “CCGATTAACATCACATTCTCCCCTGATGTTAATCGGGTCTTGATTCGCTTGACGCTGCTG”, the binding signal in test [1] came to 5.45 z-score; in test [2], 3.4 z-score.

As for “CCGATTAACATCACGGGGGGGACTGATGTTAATCGGGTCTTGATTCGCTTGACGCTGCTG”, the results for the binding signal in test [1] and in test [2] were 4.38 z-score and 4.37 z-score, respectively.

As for “CCGATTAACATCAGAAATTCCCATGATGTTAATCGGGTCTTGATTCGCTTGACGCTGCTG”, the binding signal stood at 5.93 z-score in test [1] and 4.64 z-score in test [2].

Take “CCGATTAACATCAAGGGGGGATATGATGTTAATCGGGTCTTGATTCGCTTGACGCTGCTG”: the binding signal in test [1] came to 4.16 z-score; in test [2], 4.95 z-score.

Values taken from PMC5700166.
